Test results as given in PubChem BioAssay AID1159580 (chemical genetic matrix, 2015).
Several values for one entry are separate records, joined by “and”; a condition that tells them apart may be missing. Identical values can stand only once. The whole screen tested about 5,500 compounds, of which about 2,000 (36%) were called active. Roughly 18% stayed inconclusive and do not appear here. Cut-off read from the data, not from the text of the source: active = normalized growth mostly below about 0.91 (no sharp cut-off); inconclusive = no clear call, values can overlap the other calls; inactive = mostly above about 0.92. Some of the results follow.

Assay: chemical genetic growth profiling, strain panel (AID 1159580);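 note: tested at 20 µM; growth read once vehicle control cultures reached saturation at 30 °C; 1 = growth at the plate median or of vehicle wells; lower values mean less growth of the strain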
Details: S. cerevisiae deletion strains, growth OD

Measured: normalized growth

CCCN(CCC)S(=O)(=O)c1ccc(C(=O)O)cc1
inactive: locus YAL013W, strain DEP1, stronger effect = lower value 0.992 | locus YAL021C, strain ccr4, stronger effect = lower value 0.998 | locus YAL026C, strain drs2, stronger effect = lower value 0.999 | locus YAL030W, strain snc1, stronger effect = lower value 0.992 | locus YBL061C, strain skt5, stronger effect = lower value 0.991 | locus YBR009C, strain hhf1, stronger effect = lower value 0.997 | locus YBR021W, strain FUR4, stronger effect = lower value 0.945 | locus YBR023C, strain chs3, stronger effect = lower value 0.994 | locus YBR171W, strain sec66, stronger effect = lower value 0.968 | locus YBR229C, strain ROT2, stronger effect = lower value 1 | locus YBR231C, strain swc5, stronger effect = lower value 0.955 | locus YBR279W, strain paf1, stronger effect = lower value 0.996 | locus YCL011C, strain gbp2, stronger effect = lower value 1 | locus YCL016C, strain dcc1, stronger effect = lower value 1 | locus YCL029C, strain bik1, stronger effect = lower value 1.02 | locus YCL069W, strain vba3, stronger effect = lower value 0.981 | locus YCR088W, strain abp1, stronger effect = lower value 0.993 | locus YDL005C, strain med2, stronger effect = lower value 0.987 | locus YDL035C, strain GPR1, stronger effect = lower value 0.998 | locus YDL040C, strain nat1, stronger effect = lower value 0.99 | locus YDL074C, strain BRE1, stronger effect = lower value 0.998 | locus YDL101C, strain DUN1, stronger effect = lower value 1.01 | locus YDL134C, strain PPH21, stronger effect = lower value 1 | locus YDL185W, strain tfp1, stronger effect = lower value 1.01 | locus YDL192W, strain arf1, stronger effect = lower value 1.01 | locus YDR001C, strain nth1, stronger effect = lower value 0.987 | locus YDR069C, strain doa4, stronger effect = lower value 0.987 | locus YDR101C, strain arx1, stronger effect = lower value 1 | locus YDR137W, strain rgp1, stronger effect = lower value 1.01 | locus YDR150W, strain NUM1, stronger effect = lower value 0.998 | locus YDR159W, strain sac3, stronger effect = lower value 1 | locus YDR162C, strain NBP2, stronger effect = lower value 0.999 | locus YDR195W, strain ref2 0.933 | locus YDR297W, strain sur2, stronger effect = lower value 0.998 | locus YDR318W, strain mcm21, stronger effect = lower value 1.02 | locus YDR334W, strain swr1, stronger effect = lower value 0.997 | locus YDR335W, strain msn5, stronger effect = lower value 0.992 | locus YDR388W, stronger effect = lower value 1.01 | locus YDR392W, strain spt3, stronger effect = lower value 1.01 | locus YDR502C, strain sam2, stronger effect = lower value 1.02 | locus YEL003W, strain gim4, stronger effect = lower value 0.99 | locus YEL037C, strain rad23, stronger effect = lower value 0.993 | locus YEL061C, strain CIN8 (second series), stronger effect = lower value 0.982 | locus YEL061C, strain CIN8, stronger effect = lower value 1 | locus YER015W, strain faa2, stronger effect = lower value 0.999 | locus YER016W, strain bim1, stronger effect = lower value 0.994 | locus YER110C, stronger effect = lower value 1.01 | locus YER111C, strain swi4, stronger effect = lower value 0.979 | locus YER155C, strain BEM2 (second series), stronger effect = lower value 0.978 | locus YER155C, strain BEM2, stronger effect = lower value 1.01 | locus YER167W, strain BCK2, stronger effect = lower value 1 | locus YFR010W, strain ubp6, stronger effect = lower value 0.983 | locus YGL078C, strain dbp3, stronger effect = lower value 1.01 | locus YGL086W, strain mad1, stronger effect = lower value 1 | locus YGL167C, strain pmr1, stronger effect = lower value 0.991 | locus YGL173C, strain kem1, stronger effect = lower value 0.976 | locus YGL227W, strain vid30, stronger effect = lower value 0.988 | locus YGL240W, strain doc1, stronger effect = lower value 0.976 | locus YGL248W, strain PDE1, stronger effect = lower value 1 | locus YGL253W, strain hxk2, stronger effect = lower value 1 | locus YGR078C, strain PAC10, stronger effect = lower value 0.967 | locus YGR135W, strain pre9, stronger effect = lower value 1.03 | locus YGR229C, strain SMI1, stronger effect = lower value 0.982 | locus YGR252W, strain gcn5, stronger effect = lower value 1 | locus YHR013C, strain ard1, stronger effect = lower value 0.986 | locus YHR027C, strain rpn1, stronger effect = lower value 0.999 | locus YHR030C, strain SLT2, stronger effect = lower value 1 and 1.02 | locus YHR079C, strain IRE1 (second series), stronger effect = lower value 1.01 | locus YHR079C, strain IRE1, stronger effect = lower value 1.01 | locus YHR094C, strain hxt1, stronger effect = lower value 1.01 | locus YHR129C, strain ARP1, stronger effect = lower value 1.01 | locus YHR142W, strain chs7, stronger effect = lower value 1 | locus YHR200W, strain rpn10, stronger effect = lower value 1.01 | locus YIL066C, strain RNR3, stronger effect = lower value 0.996 | locus YIL073C, strain SPO22, stronger effect = lower value 1.08 | locus YIL125W, strain kgd1, stronger effect = lower value 1.01 | locus YIR030C, strain dcg1, stronger effect = lower value 1 | locus YJL092W, strain hpr5, stronger effect = lower value 0.981 | locus YJL095W, strain BCK1 (second series), stronger effect = lower value 0.995 | locus YJL095W, strain BCK1, stronger effect = lower value 1.02 | locus YJL115W, strain asf1, stronger effect = lower value 0.989 | locus YJL129C, strain trk1, stronger effect = lower value 0.99 | locus YJL134W, strain LCB3, stronger effect = lower value 0.997 | locus YJL154C, strain vps35, stronger effect = lower value 0.99 | locus YJL164C, strain tpk1, stronger effect = lower value 1.01 | locus YJL166W, strain qcr8, stronger effect = lower value 0.966 | locus YJL168C, strain set2, stronger effect = lower value 1 | locus YJL187C, strain SWE1 (second series), stronger effect = lower value 1.01 | locus YJL187C, strain SWE1, stronger effect = lower value 0.991 | locus YJR043C, strain POL32, stronger effect = lower value 1 | locus YJR066W, strain TOR1, stronger effect = lower value 0.965
